Experimental data from PubChem BioAssay (Tox21).
A number with no mark means an inactive call. Results filed as inconclusive are left out. Where a call stands in place of a potency, no number is given. Active and inactive are the calls of the source. Unless noted, calls follow the shape of the dose curve; as a rule, active = well fitted curve in the direction sought with a large enough effect in the repeat runs; inconclusive = weak or mixed curves; inactive = no such curve, though single readings can be large; an effect the other way counts as inactive or inconclusive.

Key:
[1] = qHTS assay to identify small molecule antagonists of the estrogen related receptor (ERR) signaling pathway from Tox21 library - cell viability counter screen (AID 1224834); also: nearly all actives have a fitted effect of over 30% in size; also: potency is read from the fitted curve at half-maximal effect
Procedure, shortened: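 Compounds in DMSO were pinned onto ERR cells that had been incubated for 6 h, and the plates were held at 37 C for 17.5 h. CellTiter-Fluor reagent was then added and fluorescence was measured after 30 min.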

[2] = biological target: Luciferin 4-monooxygenase (Photinus pyralis) (UniProt P08659); assay: qHTS assay to identify small molecule inhibitors of firefly luciferase (AID 1224835); also: nearly all actives have a fitted effect of over 25% in size; also: potency is read from the fitted curve at half-maximal effect
Procedure, shortened: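 Quantitative HTS format; KM concentrations of both substrates. Purified P. pyralis FLuc activity quantified from luminescence images.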

[3] = qHTS assay to identify small molecule agonists of the constitutive androstane receptor (CAR) signaling pathway - cell viability counter screen (AID 1224836); also: nearly all actives have a fitted effect of over 45% in size; also: potency is read from the fitted curve at half-maximal effect
Procedure, shortened: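 Cell viability multiplexed with the CAR agonist screen: CellTiter-Fluor fluorescence after 23 hr at 37 C. HepG2-CYP2B6-hCAR cells got compounds at 15 concentrations with PK11195 at 0.75 uM final.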

[4] = qHTS assay to identify small molecule antagonists of the constitutive androstane receptor (CAR) signaling pathway - cell viability counter screen (AID 1224837); also: nearly all actives have a fitted effect of over 45% in size; also: potency is read from the fitted curve at half-maximal effect
Procedure, shortened: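 Cells are seeded, rested 4 hr at 37 C/5% CO2, dosed with compound (15-point series) and 50 nM CITCO, incubated a further 23 hr, and then CellTiter-Fluor reagent is added before fluorescence is read. The line is HepG2 with stable hCAR and CYP2B6-2.2kb.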

[5] = biological target: Nuclear receptor subfamily 1 group I member 3 (Homo sapiens) (UniProt Q14994); assay: qHTS assay to identify small molecule antagonists of the constitutive androstane receptor (CAR) signaling pathway (AID 1224838);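 also: HepG2 cells stably expressing hCAR with CYP2B6 luciferase reporter stimulated by CITCO; nearly all actives have a fitted effect of over 40% in size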; also: potency is read from the fitted curve at half-maximal effect
Procedure, shortened: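 Luminescence from a CYP2B6-2.2kb promoter reporter in hCAR-expressing HepG2 cells reflects CAR signaling. Cells received compounds at 15 concentrations and 50 nM CITCO (final), then incubated 24 h at 37 C/5% CO2.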

[6] = biological target: Nuclear receptor subfamily 1 group I member 3 (Homo sapiens) (UniProt Q14994); assay: qHTS assay to identify small molecule agonists of the constitutive androstane receptor (CAR) signaling pathway (AID 1224839); also: nearly all actives have a fitted effect of over 15% in size; also: potency is read from the fitted curve at half-maximal effect;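 as to activation: HepG2 cells stably carrying human CAR and a CYP2B6 luciferase reporter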
Procedure, shortened: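 Luminescent ONE-Glo read-out after 24 hr, 37 C exposure of double-stable HepG2-CYP2B6-hCAR reporter cells to a 15-point compound series, in the presence of 0.75 uM PK11195 (final).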

[7] = qHTS assay to identify small molecule antagonists of the estrogen related receptor signaling pathway with the pleiotropic PPARgamma coactivator (PGC) from Tox21 10K library - cell viability counter screen (AID 1224840; active = well fitted cell-killing curve with a large enough effect in the repeat runs, not every such curve was filed as active; also: nearly all actives have a fitted effect of over 40% in size; also: potency is read from the fitted curve at half-maximal effect)
Procedure, shortened: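 Cell viability is measured by CellTiter-Fluor fluorescence in PGC/ERR cells that receive compounds after a 6-hour attachment period and are then incubated 17.5 hours at 37 C.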

[8] = qHTS assay to identify small molecule antagonists of the estrogen related receptor signaling pathway with the pleiotropic PPARgamma coactivator (PGC) from Tox21 10K library (AID 1224841; call rule not given here; also: actives are mostly falling curves and most rising ones were filed inactive; nearly all actives have a fitted effect of over 50% in size; also: potency is read from the fitted curve at half-maximal effect)
Procedure, shortened: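 Cells stably carrying the PGC/ERR reporter, seeded at 2,000 per well, received pin-transferred compounds 6 h post-plating. Exposure lasted 18 h at 37 C. Signal: One-Glo luminescence.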

[9] = biological target: Thyrotropin receptor (Homo sapiens) (UniProt P16473); assay: qHTS assay to identify small molecule agonists of the thyroid stimulating hormone receptor (TSHR) signaling pathway (AID 1224843; calls by dose curve; also: nearly all actives have a fitted effect of over 45% in size)
Procedure, shortened: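 Using 15 concentrations per compound in triplicate, cAMP production was monitored in TSHR-HEK293 cells after 30 min compound incubation at RT; HTRF reagents followed, with fluorescence intensity recorded after 1 h.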

[10] = qHTS assay to identify small molecule agonists of the hypoxia (HIF-1) signaling pathway - cell viability counter screen (AID 1224844; calls by dose curve; also: nearly all actives have a fitted effect of over 50% in size; also: potency is read from the fitted curve at half-maximal effect)
Procedure, shortened: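 Viability counter screen: HRE-bla ME-180 cells plated 5 hrs before compound addition, treated 17 hrs at 37C and 5% CO2, then CellTiter-Glo added after the FRET reporter read; luminescence after 30 min.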

[11] = qHTS assay to identify small molecule agonists of H2AX (AID 1224845; active = well fitted activation curve with a large enough effect in the signal ratio in the repeat runs, not every such curve was filed as active; the % refers to the signal ratio)
Procedure, shortened: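 Wild-type CHO-K1 cells plated overnight, then exposed 3 hr at 37C to compounds at 15 concentrations (0.76% DMSO). Lysed, then HTRF anti-pH2AX(S139)-cryptate/anti-H2AX-d2 detection after 24 hr at room temperature; emissions 665 and 620 nm.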

[12] = qHTS assay to identify small molecule agonists of the hypoxia (HIF-1) signaling pathway (AID 1224846; active = well fitted activation curve with a large enough effect in the signal ratio in the repeat runs, not every such curve was filed as active; the % refers to the signal ratio)
Procedure, shortened: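 Agonist mode reporter screen. ME-180 cells stably expressing bla under HRE control received test compounds in DMSO for 17 hrs (37C, 5% CO2), and beta-lactamase activity was then detected with the CCF4-AM FRET substrate.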

[13] = qHTS assay to identify small molecule agonists of H2AX - cell viability counter screen (AID 1224847; calls by dose curve; also: nearly all actives have a fitted effect of over 30% in size; also: potency is read from the fitted curve at half-maximal effect)
Procedure, shortened: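 Counter-screen for viability: CellTiter-Glo ATP luminescence read after 3 h compound treatment (15-point titration, 0.76% DMSO final) of CHO-K1 cells at 37C, with 30 min room-temperature reagent incubation.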

[14] = qHTS assay to identify small molecule antagonists of the estrogen related receptor (ERR) signaling pathway from Tox21 library (AID 1224848); also: nearly all actives have a fitted effect of over 50% in size; also: potency is read from the fitted curve at half-maximal effect
Procedure, shortened: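 Tox21 10K compounds in DMSO tested for ERR pathway antagonism in NTP's ERR cell line; 18 h, 37 C exposure; ONE-Glo luminescence.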

[15] = qHTS assay to identify small molecule agonists of the estrogen related receptor (ERR) signaling pathway from Tox21 library (AID 1224849; calls by dose curve; also: nearly all actives have a fitted effect of over 15% in size); conditions: ERR reporter cell line, ONE-Glo luciferase, 18 h; at 92.4 µM (top of the series) unless noted
Procedure, shortened: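 Quantitative HTS in agonist format: NTP ERR cell line, compounds transferred in DMSO after 6 h plating, 18 h incubation at 37 C, ONE-Glo luminescence endpoint.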

[16] = qHTS RealTime-Glo MT Cell Viability Assay in HepG2 cells - 24 hour (AID 1224867); also: nearly all actives have a fitted effect of over 50% in size; also: potency is read from the fitted curve at half-maximal effect
Procedure, shortened: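 Viability was tracked continuously by NanoLuc luminescence from prosubstrate reduced by living HepG2 cells, at successive time points over 40 h of compound exposure. Cells with reagent were preincubated 5 h at 37 °C before compound addition.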

[17] = qHTS RealTime-Glo MT Cell Viability Assay in HEK293 cells - 32 hour (AID 1224868); also: nearly all actives have a fitted effect of over 50% in size; also: potency is read from the fitted curve at half-maximal effect
Procedure, shortened: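 Viability tracked continuously by luminescence as live cells reduce a prosubstrate for NanoLuc; HEK293 cells preincubated 5 h, compound-treated at 37 C, and read at 0, 8, 16, 24, 32 and 40 h.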

[18] = qHTS RealTime-Glo MT Cell Viability Assay in HepG2 cells - 40 hour (AID 1224870); also: nearly all actives have a fitted effect of over 50% in size; also: potency is read from the fitted curve at half-maximal effect
Procedure, shortened: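 HepG2 cells mixed with RealTime-Glo MT reagents (NanoLuc plus cell-permeant prosubstrate) were seeded at 600 cells/well, incubated 5 h at 37 C/5% CO2, then pinned with compounds in DMSO; nonlytic luminescence tracked viability during 40 h treatment.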

[19] = A CellTox Green Cytotoxicity Assay to monitor cytotoxicity in HEK293 cells - 0 hour (AID 1224869); also: nearly all actives have a fitted effect of over 50% in size
Procedure, shortened: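 Dead-cell fluorescence measured kinetically: asymmetric cyanine dye, HEK293, 600 cells/well, 5 h settle, 23 nL cpd/DMSO, 37 C, reads 0–40 h every 8 h.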

[20] = qHTS assay to identify small molecule agonists of the estrogen related receptor signaling pathway with the pleiotropic PPARgamma coactivator (PGC) from Tox21 10K library (AID 1224842); also: nearly all actives have a fitted effect of over 15% in size
Procedure, shortened: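 PGC/ERR reporter cells (NTP line) were seeded 2,000 per well, rested 6 h at 37 C/5% CO2, then pin-dosed with compounds in DMSO for 18 h at 37 C; luciferase read by One-Glo luminescence after 30 min at room temperature.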

Sequence of Luciferin 4-monooxygenase (Photinus pyralis) (P08659 whole entry, looked up): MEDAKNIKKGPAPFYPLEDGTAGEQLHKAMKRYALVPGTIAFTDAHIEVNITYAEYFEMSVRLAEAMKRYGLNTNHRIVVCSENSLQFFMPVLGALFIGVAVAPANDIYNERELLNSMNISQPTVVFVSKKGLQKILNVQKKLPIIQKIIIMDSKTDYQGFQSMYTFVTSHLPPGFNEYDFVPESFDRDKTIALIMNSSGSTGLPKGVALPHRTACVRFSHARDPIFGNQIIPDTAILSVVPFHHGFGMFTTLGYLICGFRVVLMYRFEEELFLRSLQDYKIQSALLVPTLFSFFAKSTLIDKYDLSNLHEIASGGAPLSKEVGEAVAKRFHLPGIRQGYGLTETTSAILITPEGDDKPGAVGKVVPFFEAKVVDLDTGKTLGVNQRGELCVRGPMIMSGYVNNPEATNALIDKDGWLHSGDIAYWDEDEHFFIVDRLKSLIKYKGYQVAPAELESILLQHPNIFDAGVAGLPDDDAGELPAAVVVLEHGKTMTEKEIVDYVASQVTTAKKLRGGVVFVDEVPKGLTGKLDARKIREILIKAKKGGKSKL
Sequence of Nuclear receptor subfamily 1 group I member 3 (Homo sapiens) (Q14994 whole entry, looked up): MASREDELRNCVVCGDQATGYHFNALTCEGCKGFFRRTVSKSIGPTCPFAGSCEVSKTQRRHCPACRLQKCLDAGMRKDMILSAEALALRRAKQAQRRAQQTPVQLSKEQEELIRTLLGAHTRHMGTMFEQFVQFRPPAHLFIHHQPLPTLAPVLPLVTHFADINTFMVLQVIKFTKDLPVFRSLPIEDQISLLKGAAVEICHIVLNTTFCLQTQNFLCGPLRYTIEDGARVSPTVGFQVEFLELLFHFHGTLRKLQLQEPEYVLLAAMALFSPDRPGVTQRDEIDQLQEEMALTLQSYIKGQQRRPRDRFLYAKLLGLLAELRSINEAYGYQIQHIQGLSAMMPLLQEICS
Sequence of Thyrotropin receptor (Homo sapiens) (P16473 whole entry, looked up): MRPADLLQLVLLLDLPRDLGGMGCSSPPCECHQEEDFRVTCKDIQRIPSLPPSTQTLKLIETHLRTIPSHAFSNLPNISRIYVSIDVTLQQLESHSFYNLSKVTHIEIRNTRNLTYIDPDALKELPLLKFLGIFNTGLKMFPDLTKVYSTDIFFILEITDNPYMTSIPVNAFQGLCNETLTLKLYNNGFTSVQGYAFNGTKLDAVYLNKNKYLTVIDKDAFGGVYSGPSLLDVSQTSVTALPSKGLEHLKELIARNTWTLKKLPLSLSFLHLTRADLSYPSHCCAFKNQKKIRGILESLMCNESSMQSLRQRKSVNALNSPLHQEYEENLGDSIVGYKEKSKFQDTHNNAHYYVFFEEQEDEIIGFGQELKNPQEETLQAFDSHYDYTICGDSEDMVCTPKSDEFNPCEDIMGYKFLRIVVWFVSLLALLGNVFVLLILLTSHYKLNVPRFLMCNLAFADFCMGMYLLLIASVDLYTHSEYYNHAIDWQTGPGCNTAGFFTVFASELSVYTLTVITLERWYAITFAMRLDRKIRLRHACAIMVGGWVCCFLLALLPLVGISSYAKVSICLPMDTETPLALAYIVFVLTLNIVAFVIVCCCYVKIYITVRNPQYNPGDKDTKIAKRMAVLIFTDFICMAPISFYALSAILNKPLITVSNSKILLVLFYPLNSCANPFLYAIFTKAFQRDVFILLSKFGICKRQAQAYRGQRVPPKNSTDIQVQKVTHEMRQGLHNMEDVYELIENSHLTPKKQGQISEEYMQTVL

Compound | Potency [1] | Potency [2] | Potency [3] | Potency [4] | Potency [5] | Potency [6] | Potency [7] | Potency [8] | Potency [9] | Potency [10] | Potency [11] | outcome [12] | Potency [13] | Potency [14] | activity change, positive = activation [15] [%] | Potency [16] | Potency [17] | Potency [18] | Potency [19] | Potency [20]
COc1cc(CC(C)N)cc2c1OCO2 (centres undefined) | inactive | inactive | inactive | inactive | inactive | inactive | inactive | inactive | inactive | inactive | inactive | inactive | inactive | inactive | -3.18 | inactive | inactive | inactive |  | 
COc1c(C(C)(C)C)cc([N+](=O)[O-])c(C)c1[N+](=O)[O-] | inactive | inactive | inactive | inactive | inactive | 24.1 µM (active) | inactive |  |  | inactive | inactive | inactive | inactive |  |  | inactive | inactive | inactive | inactive | 
IC(I)=C(I)I | 27.3 µM (active) | inactive | 30.6 µM (active) | 27.3 µM (active) | 12.2 µM (active) | inactive | 24.3 µM (active) | 21.7 µM (active) |  | 11 µM (active) |  |  | 31.8 µM (active) | 19.3 µM (active) |  | 0.549 µM (active) | 6.92 µM (active) | 0.347 µM (active) | inactive | inactive
O=[N+]([O-])c1ccc(F)c([N+](=O)[O-])c1 | 34.7 µM (active) | inactive | 34.7 µM (active) | 34.7 µM (active) | inactive | inactive |  | 49 µM (active) |  | 12.4 µM (active) | inactive |  | 57.2 µM (active) | 43.7 µM (active) |  | inactive |  | inactive | inactive | 
O=C(O)C(F)(F)C(F)(F)C(F)(F)C(F)(F)C(F)(F)C(F)(F)C(F)(F)C(F)(F)C(F)(F)F | inactive | inactive | inactive | inactive | inactive | inactive | inactive | inactive | inactive | 13.8 µM (active) | inactive |  | inactive | inactive | 3.44 | inactive | inactive | inactive | inactive | 
CCOP(=S)(OCC)SCn1nnc2ccccc2c1=O | 43.3 µM (active) | inactive | inactive | inactive | inactive | 24.3 µM (active) |  |  | inactive | inactive |  | inactive |  | 27.3 µM (active) |  | inactive | 21.9 µM (active) | inactive | inactive | 
CCCCOC(=O)c1ccccc1C(=O)OCc1ccccc1 | inactive | inactive | inactive | inactive | inactive | 54.5 µM (active) | inactive | inactive |  | inactive | inactive | inactive | inactive | inactive | 3.01 | inactive |  | inactive | inactive | 
CCN(C)N=O | inactive | inactive | inactive | inactive | inactive | inactive | inactive |  | inactive | inactive | inactive | inactive |  |  |  | inactive | inactive | inactive | inactive | 
C[C@]12CC[C@H]3[C@@H](CCC4=CC(=O)CC[C@@H]43)[C@@H]1CC[C@@H]2OC(=O)CCC1CCCCC1 | inactive | inactive | inactive | inactive | inactive | inactive | inactive |  |  | inactive |  |  |  |  |  | inactive | inactive | inactive | inactive | 
ClCc1ccccc1 | inactive | inactive | inactive | inactive | inactive | inactive | inactive |  | inactive |  | inactive | inactive | inactive |  |  | inactive | inactive | inactive | inactive | 
N#C/C(N)=C(/N)C#N | inactive | inactive | inactive | inactive | inactive | inactive | inactive | inactive | inactive | inactive |  |  | inactive | inactive | 0.178 | inactive | inactive | inactive | inactive | inactive
CCCCC(CC)COP(=O)(Oc1ccccc1)Oc1ccccc1 (centres undefined) | inactive | inactive | inactive | inactive | inactive | 27.3 µM (active) | inactive |  |  | inactive | inactive | inactive |  |  |  | inactive | inactive | inactive |  | 
CC(O)(CS(=O)(=O)c1ccc(F)cc1)C(=O)Nc1ccc(C#N)c(C(F)(F)F)c1 (centres undefined) | inactive | inactive | inactive | inactive | inactive | inactive | inactive |  |  | inactive | inactive | inactive | 41.6 µM (active) |  |  |  |  |  | inactive | 
O=S1(=O)OC(c2cc(Br)c(O)c(Br)c2)(c2cc(Br)c(O)c(Br)c2)c2ccccc21 | 25 µM (active) | 10.3 µM (active) | 25 µM (active) | 28.1 µM (active) | 25 µM (active) | inactive | 25 µM (active) |  |  | 6.34 µM (active) |  |  |  |  |  | inactive | inactive | inactive | inactive | 
CCCCCCCCOC(=O)c1ccc(C(=O)OCCCCCCCC)c(C(=O)OCCCCCCCC)c1 | inactive | inactive | inactive | inactive | inactive | inactive | inactive |  | inactive |  | inactive | inactive | inactive |  |  | inactive | inactive | inactive | inactive | 
